Results filed as inconclusive are left out. Activity calls are given as the source filed them. Rule for the calls, unless noted: active = hit-call score of the fitted dose curve at least 0.9, where 1 is the maximum; inactive = score below 0.9.
Test: CCTE_Harrill_HTTr_Apoptosis_MCF7: CCTE's 6-hour Apoptosis Assessment for the High-Throughput Transcriptomics (HTTr) Platform, in MCF-7 cells cultured in DMEM + 10% fetal bovine serum, Harrill Lab (AID 2284011)
Summary of the method: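 Read-out: CellEvent Caspase 3/7 Green signal by high content imaging, gain-of-signal indicating apoptosis. MCF-7 cells, DMEM + 10% FBS, eight-point dilution series, 6 h exposure. Curves fitted bidirectionally relative to DMSO negative control.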

Row | Structure (SMILES) | outcome
1 | CC(C)CO | inactive
2 | CC(C)[N+](C)(CCOC(=O)C1c2ccccc2Oc2ccccc21)C(C)C | inactive
3 | CCCCC1C(=O)N(c2ccccc2)N(c2ccccc2)C1=O | inactive
4 | COc1ccc(C(=O)c2ccccc2)c(O)c1 | inactive
5 | CC(=O)c1ccccc1O | inactive
6 | CC(=O)OC1CCCCC1C(C)(C)C (configuration not stated) | inactive
7 | Cc1noc(NS(=O)(=O)c2ccc(N)cc2)c1C | inactive
8 | Nc1ncnc2nc[nH]c12 | inactive
9 | CC(=O)OCc1ccccc1 | inactive
10 | CCCCCCCC(=O)OCC(COC(=O)CCCCCCC)OC(=O)CCCCCCC | inactive
11 | C=CCCCCCCCCC=O | inactive
12 | CC(C=O)c1ccccc1 (configuration not stated) | inactive
13 | CCCCC/C=C\C/C=C\CCCCCCCC(=O)O | inactive
14 | C=C1C[C@H]2[C@@H]3C=C(C)C4=CC(=O)CC[C@]4(C)[C@H]3CC[C@]2(C)[C@@]1(OC(C)=O)C(C)=O | inactive
15 | CCC(C)C(=O)OC (configuration not stated) | inactive
16 | N=C1C=CC(=C(c2ccc(N)cc2)c2ccc(N)cc2)C=C1 | inactive
17 | Oc1c(Cl)cc(Cl)c(Cl)c1Cl | inactive
18 | CCCCCCO | inactive

Row | Structure (SMILES) | outcome
19 | C1CCSC1 | inactive
20 | Cc1ccc(C)c(OCCCC(C)(C)C(=O)O)c1 | inactive
21 | Cc1c(C(=O)c2c[nH]n(C)c2=O)ccc(S(C)(=O)=O)c1C1=NOCC1 | inactive
22 | NNS(=O)(=O)c1ccc(Oc2ccc(S(=O)(=O)NN)cc2)cc1 | inactive
23 | N#Cc1ccc(C2CCCc3cncn32)cc1 (configuration not stated) | inactive
24 | c1ccc2c(c1)[nH]c1ccccc12 | inactive
25 | O=C(Oc1ccccc1)c1ccccc1O | inactive
26 | C1CNCCN1 | inactive
27 | Fc1ccc(Br)cc1 | inactive
28 | CC(=O)OCC=C(C)C | inactive
29 | Oc1ccc(-c2ccccc2)c(Cl)c1 | inactive
30 | O=C(O)CCCC(=O)O | inactive
31 | c1ccc2cnccc2c1 | inactive
32 | C=C(C)C1CC=C(C)CC1 (configuration not stated) | inactive
33 | CC(C)=CCl | inactive
34 | CN(C)c1ccc2nc3ccc(=[N+](C)C)cc-3sc2c1 | inactive
35 | CCCCCCCCCCCCC | inactive
36 | CCOC(=O)C1=NOC(c2ccccc2)(c2ccccc2)C1 | inactive

Test: CCTE_Harrill_HTTr_CellCount_MCF7: CCTE's Cell Proliferation Assessment for the High-Throughput Transcriptomics (HTTr) Platform, Harrill Lab (AID 2284012; active = hit-call score of the fitted dose curve at least 0.9, where 1 is the maximum;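 note: count of Hoechst-stained nuclei per well by high-content imaging in MCF-7 cells; cells exposed to compound for six hours; intended direction is loss of nuclei count meaning fewer cells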)
Summary of the method: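 Nuclei counting (Hoechst, high content imaging) in MCF-7 after a 6 h treatment at eight concentrations. Activity fitted bidirectionally, DMSO as negative control.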

Row | Structure (SMILES) | outcome
37 | CC(C)[N+](C)(CCOC(=O)C1c2ccccc2Oc2ccccc21)C(C)C | inactive
38 | CCCCC1C(=O)N(c2ccccc2)N(c2ccccc2)C1=O | inactive
39 | COc1ccc(C(=O)c2ccccc2)c(O)c1 | inactive
40 | CC(=O)c1ccccc1O | inactive
41 | CC(=O)OC1CCCCC1C(C)(C)C (configuration not stated) | inactive
42 | Cc1noc(NS(=O)(=O)c2ccc(N)cc2)c1C | inactive
43 | Nc1ncnc2nc[nH]c12 | inactive
44 | CC(=O)OCc1ccccc1 | inactive
45 | C=CCCCCCCCCC=O | inactive
46 | CC(C=O)c1ccccc1 (configuration not stated) | inactive
47 | CCCCC/C=C\C/C=C\CCCCCCCC(=O)O | inactive
48 | C=C1C[C@H]2[C@@H]3C=C(C)C4=CC(=O)CC[C@]4(C)[C@H]3CC[C@]2(C)[C@@]1(OC(C)=O)C(C)=O | inactive
49 | CCC(C)C(=O)OC (configuration not stated) | inactive
50 | Cc1ccc(C)c(OCCCC(C)(C)C(=O)O)c1 | inactive
51 | Cc1c(C(=O)c2c[nH]n(C)c2=O)ccc(S(C)(=O)=O)c1C1=NOCC1 | inactive
52 | N#Cc1ccc(C2CCCc3cncn32)cc1 (configuration not stated) | inactive
53 | O=C(Oc1ccccc1)c1ccccc1O | inactive
54 | C1CNCCN1 | inactive
55 | Fc1ccc(Br)cc1 | inactive
56 | CC(=O)OCC=C(C)C | inactive
57 | Oc1ccc(-c2ccccc2)c(Cl)c1 | inactive
58 | O=C(O)CCCC(=O)O | inactive
59 | c1ccc2cnccc2c1 | inactive
60 | C=C(C)C1CC=C(C)CC1 (configuration not stated) | inactive
61 | CN(C)c1ccc2nc3ccc(=[N+](C)C)cc-3sc2c1 | inactive
62 | CCOC(=O)C1=NOC(c2ccccc2)(c2ccccc2)C1 | inactive

Source: PubChem BioAssay (EPA / NIEHS)
